From PubChem BioAssay AID1159580 (chemical genetic matrix, 2015)
Values joined by “and” are separate entries in the source; they are usually repeats but may differ in a detail not shown here. Equal entries are not always repeated. Hit rate of the full screen: of about 5,500 compounds, about 2,000 (36%) were called active. About 18% were inconclusive and are not listed. No stated cut-off is given here; in the data, active means normalized growth mostly below about 0.91 (no sharp cut-off); inconclusive means no clear call, values can overlap the other calls; inactive means mostly above about 0.92. Some of the results follow.

Experiment: chemical genetic growth profiling, strain panel (AID 1159580);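 further: tested at 20 µM; growth read once vehicle control cultures reached saturation at 30 °C; 1 = growth at the plate median or of vehicle wells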
Conditions: S. cerevisiae deletion strains, growth OD

Measured: normalized growth

CC(=O)Oc1cc(OC(C)=O)c2c(c1)O[C@H](c1ccc(OC(C)=O)c(OC(C)=O)c1)[C@H](OC(C)=O)C2
inactive: locus YAL013W, strain DEP1, stronger effect = lower value 1.01 | locus YAL021C, strain ccr4, stronger effect = lower value 1 | locus YAL026C, strain drs2, stronger effect = lower value 1.01 | locus YAL030W, strain snc1, stronger effect = lower value 1 | locus YBL061C, strain skt5, stronger effect = lower value 0.994 | locus YBR009C, strain hhf1, stronger effect = lower value 0.965 | locus YBR021W, strain FUR4, stronger effect = lower value 1 | locus YBR023C, strain chs3, stronger effect = lower value 0.998 | locus YBR171W, strain sec66, stronger effect = lower value 0.999 | locus YBR229C, strain ROT2, stronger effect = lower value 1.01 | locus YBR231C, strain swc5, stronger effect = lower value 1.01 | locus YBR279W, strain paf1, stronger effect = lower value 0.985 | locus YCL011C, strain gbp2, stronger effect = lower value 0.982 | locus YCL016C, strain dcc1, stronger effect = lower value 0.971 | locus YCL029C, strain bik1, stronger effect = lower value 1.02 | locus YCL061C, strain MRC1, stronger effect = lower value 0.999 | locus YCL069W, strain vba3, stronger effect = lower value 1 | locus YCR088W, strain abp1, stronger effect = lower value 1 | locus YDL005C, strain med2, stronger effect = lower value 1.01 | locus YDL035C, strain GPR1, stronger effect = lower value 1.01 | locus YDL040C, strain nat1, stronger effect = lower value 1 | locus YDL074C, strain BRE1, stronger effect = lower value 1.01 | locus YDL101C, strain DUN1, stronger effect = lower value 1.01 | locus YDL185W, strain tfp1, stronger effect = lower value 1.03 | locus YDL192W, strain arf1, stronger effect = lower value 1.02 | locus YDR001C, strain nth1, stronger effect = lower value 0.999 | locus YDR069C, strain doa4, stronger effect = lower value 1 | locus YDR101C, strain arx1, stronger effect = lower value 1.02 | locus YDR137W, strain rgp1, stronger effect = lower value 1.02 | locus YDR159W, strain sac3, stronger effect = lower value 1.02 | locus YDR162C, strain NBP2, stronger effect = lower value 1 | locus YDR195W, strain ref2 1.04 | locus YDR297W, strain sur2, stronger effect = lower value 0.996 | locus YDR318W, strain mcm21, stronger effect = lower value 1.03 | locus YDR334W, strain swr1, stronger effect = lower value 1 | locus YDR335W, strain msn5, stronger effect = lower value 1 | locus YDR388W, stronger effect = lower value 1.03 | locus YDR392W, strain spt3, stronger effect = lower value 0.964 | locus YDR502C, strain sam2, stronger effect = lower value 1.02 | locus YEL003W, strain gim4, stronger effect = lower value 1 | locus YEL037C, strain rad23, stronger effect = lower value 1 | locus YEL061C, strain CIN8 (second series), stronger effect = lower value 0.997 | locus YEL061C, strain CIN8, stronger effect = lower value 1 | locus YER015W, strain faa2, stronger effect = lower value 0.983 | locus YER016W, strain bim1, stronger effect = lower value 1 | locus YER110C, stronger effect = lower value 1.03 | locus YER111C, strain swi4, stronger effect = lower value 0.995 | locus YER155C, strain BEM2 (second series), stronger effect = lower value 1.05 | locus YER155C, strain BEM2, stronger effect = lower value 0.999 | locus YER167W, strain BCK2, stronger effect = lower value 1.02 | locus YFR010W, strain ubp6, stronger effect = lower value 0.998 | locus YGL078C, strain dbp3, stronger effect = lower value 1.02 | locus YGL086W, strain mad1, stronger effect = lower value 0.997 | locus YGL167C, strain pmr1, stronger effect = lower value 0.998 | locus YGL173C, strain kem1, stronger effect = lower value 1 | locus YGL227W, strain vid30, stronger effect = lower value 0.991 | locus YGL240W, strain doc1, stronger effect = lower value 1.04 | locus YGL248W, strain PDE1, stronger effect = lower value 1.01 | locus YGL253W, strain hxk2, stronger effect = lower value 0.984 | locus YGR078C, strain PAC10, stronger effect = lower value 1 | locus YGR135W, strain pre9, stronger effect = lower value 1.02 | locus YGR252W, strain gcn5, stronger effect = lower value 1.05 | locus YHR013C, strain ard1, stronger effect = lower value 0.999 | locus YHR027C, strain rpn1, stronger effect = lower value 0.999 | locus YHR030C, strain SLT2, stronger effect = lower value 1.01 and 0.946 | locus YHR079C, strain IRE1 (second series), stronger effect = lower value 1.03 | locus YHR079C, strain IRE1, stronger effect = lower value 0.968 | locus YHR094C, strain hxt1, stronger effect = lower value 1.02 | locus YHR129C, strain ARP1, stronger effect = lower value 1.01 | locus YHR142W, strain chs7, stronger effect = lower value 0.944 | locus YHR200W, strain rpn10, stronger effect = lower value 1.03 | locus YIL066C, strain RNR3, stronger effect = lower value 0.999 | locus YIL073C, strain SPO22, stronger effect = lower value 1.1 | locus YIL125W, strain kgd1, stronger effect = lower value 1.01 | locus YIR030C, strain dcg1, stronger effect = lower value 1.03 | locus YJL092W, strain hpr5, stronger effect = lower value 1 | locus YJL095W, strain BCK1 (second series), stronger effect = lower value 0.99 | locus YJL095W, strain BCK1, stronger effect = lower value 1 and 0.959 | locus YJL115W, strain asf1, stronger effect = lower value 1 | locus YJL129C, strain trk1, stronger effect = lower value 0.999 | locus YJL134W, strain LCB3, stronger effect = lower value 1.01 | locus YJL154C, strain vps35, stronger effect = lower value 1 | locus YJL164C, strain tpk1, stronger effect = lower value 0.984 | locus YJL166W, strain qcr8, stronger effect = lower value 1 | locus YJL168C, strain set2, stronger effect = lower value 1.03 | locus YJL187C, strain SWE1 (second series), stronger effect = lower value 1.01 | locus YJL187C, strain SWE1, stronger effect = lower value 1.01 | locus YJR043C, strain POL32, stronger effect = lower value 1.01 | locus YJR066W, strain TOR1, stronger effect = lower value 0.935 | locus YJR075W, strain HOC1, stronger effect = lower value 1.02 | locus YKL009W, strain mrt4, stronger effect = lower value 1.02 | locus YKL068W, stronger effect = lower value 1.01 | locus YKL085W, strain MDH1 (second series), stronger effect = lower value 1.01 | locus YKL085W, strain MDH1, stronger effect = lower value 1.01 | locus YKL160W, strain elf1, stronger effect = lower value 1.01 | locus YKR001C, strain vps1, stronger effect = lower value 1.02 | locus YKR026C, strain gcn3, stronger effect = lower value 0.994 | locus YKR091W, strain srl3, stronger effect = lower value 0.994 | locus YLL001W, strain dnm1, stronger effect = lower value 0.985 | locus YLL026W, stronger effect = lower value 0.999 | locus YLL041C, strain sdh2, stronger effect = lower value 1.01 | locus YLR027C, strain aat2, stronger effect = lower value 1.01 | locus YLR039C, strain RIC1, stronger effect = lower value 1.09 | locus YLR058C, strain SHM2, stronger effect = lower value 1.01 | locus YLR102C, strain apc9, stronger effect = lower value 1.02 | locus YLR113W, strain HOG1, stronger effect = lower value 0.94 | locus YLR221C, strain rsa3, stronger effect = lower value 0.964 | locus YLR258W, strain gsy2, stronger effect = lower value 0.979 | locus YLR262C, strain YPT6 (second series), stronger effect = lower value 0.997 | locus YLR262C, strain YPT6, stronger effect = lower value 1.12 | locus YLR268W, strain sec22, stronger effect = lower value 1.04 | locus YLR320W, strain mms22, stronger effect = lower value 0.984 | locus YLR330W, strain CHS5, stronger effect = lower value 1.02 | locus YLR342W, strain FKS1 (second series), stronger effect = lower value 1.01 | locus YLR342W, strain FKS1, stronger effect = lower value 1 | locus YLR357W, strain rsc2, stronger effect = lower value 1.01 | locus YLR370C, strain arc18, stronger effect = lower value 0.979 | locus YLR371W, strain rom2, stronger effect = lower value 1.03 | locus YLR384C, strain iki3, stronger effect = lower value 1 | locus YLR418C, strain cdc73, stronger effect = lower value 1.06 | locus YML016C, strain PPZ1, stronger effect = lower value 1.01 | locus YML032C, strain rad52, stronger effect = lower value 1.03 | locus YML120C, strain ndi1, stronger effect = lower value 0.981 | locus YML124C, strain tub3, stronger effect = lower value 1.02 | locus YMR058W, strain fet3, stronger effect = lower value 1.01 | locus YMR078C, strain ctf18, stronger effect = lower value 1.02 | locus YMR125W, strain sto1, stronger effect = lower value 0.995 | locus YMR129W, stronger effect = lower value 1 | locus YMR205C, strain PFK2, stronger effect = lower value 0.992 | locus YMR223W, strain ubp8, stronger effect = lower value 1.02 | locus YMR231W, strain pep5, stronger effect = lower value 1.01 | locus YMR307W, strain GAS1, stronger effect = lower value 1.01 | locus YNL067W, strain RPL9B, stronger effect = lower value 1.02 | locus YNL071W, strain lat1, stronger effect = lower value 1.01 | locus YNL183C, strain NPR1, stronger effect = lower value 0.91 | locus YNL209W, strain ssb2, stronger effect = lower value 0.996 | locus YNL233W, strain BNI4, stronger effect = lower value 1.01 | locus YNL248C, strain rpa49, stronger effect = lower value 1.03 | locus YNL250W, strain rad50, stronger effect = lower value 1.03 | locus YNL271C, strain bni1, stronger effect = lower value 1.02 | locus YNL298W, strain CLA4, stronger effect = lower value 1.03 | locus YNL307C, strain MCK1, stronger effect = lower value 1.07 | locus YNL322C, strain KRE1 (second series), stronger effect = lower value 0.997 | locus YNR049C, strain mso1, stronger effect = lower value 1 | locus YNR052C, strain pop2, stronger effect = lower value 1.03 | locus YOL012C, strain htz1 0.664 | locus YOL147C, strain pex11, stronger effect = lower value 1.02 | locus YOR001W, strain rrp6, stronger effect = lower value 1.02 | locus YOR061W, strain CKA2, stronger effect = lower value 1 | locus YOR069W, strain VPS5, stronger effect = lower value 1.01 | locus YOR070C, strain gyp1, stronger effect = lower value 0.997 | locus YOR080W, strain dia2, stronger effect = lower value 1 | locus YOR083W, strain WHI5, stronger effect = lower value 0.997 | locus YOR106W, strain vam3, stronger effect = lower value 1.01 | locus YOR136W, strain idh2, stronger effect = lower value 1.05 | locus YOR144C, strain elg1, stronger effect = lower value 1.02 | locus YOR184W, strain ser1, stronger effect = lower value 1.03 | locus YOR231W, strain MKK1, stronger effect = lower value 0.965 | locus YOR265W, strain rbl2, stronger effect = lower value 1.01 | locus YOR270C, strain vph1, stronger effect = lower value 0.943 | locus YOR290C, strain snf2, stronger effect = lower value 0.996 | locus YOR316C, strain cot1, stronger effect = lower value 1.03 | locus YPL051W, strain arl3, stronger effect = lower value 0.997 | locus YPL078C, strain atp4, stronger effect = lower value 1.01 | locus YPL106C, strain sse1, stronger effect = lower value 0.967 | locus YPL240C, strain hsp82, stronger effect = lower value 0.99 | locus YPL256C, strain CLN2, stronger effect = lower value 0.933 | locus YPR119W, strain clb2, stronger effect = lower value 1.01 | locus YPR141C, strain kar3, stronger effect = lower value 1.02 | locus YPR163C, strain tif3, stronger effect = lower value 1.05 | locus YPR167C, strain met16, stronger effect = lower value 1.04 | strain wtn01, stronger effect = lower value 1.01
